From PubChem BioAssay AID1851 (National Center for Advancing Translational Sciences (NCATS), 2009)
Values joined by “and” are separate entries in the source; they are usually repeats but may differ in a detail not shown here. Identical values can stand only once. The campaign covered roughly 16,000 compounds. About 4,000 (25%) were called active. Not shown: some 26% with an inconclusive outcome. The call rests on the fitted dose curve; in most records, active means well fitted curve in the direction sought with a large enough effect; inconclusive means small, poorly fitted or top-dose-only effect, or effect the other way; inactive means no such curve, though single readings can be large or run the other way. These entries were drawn from the full list.

Molecular target: Cytochrome P450 2C9 (Homo sapiens) (UniProt P11712)
Sequence (P11712 whole entry, looked up): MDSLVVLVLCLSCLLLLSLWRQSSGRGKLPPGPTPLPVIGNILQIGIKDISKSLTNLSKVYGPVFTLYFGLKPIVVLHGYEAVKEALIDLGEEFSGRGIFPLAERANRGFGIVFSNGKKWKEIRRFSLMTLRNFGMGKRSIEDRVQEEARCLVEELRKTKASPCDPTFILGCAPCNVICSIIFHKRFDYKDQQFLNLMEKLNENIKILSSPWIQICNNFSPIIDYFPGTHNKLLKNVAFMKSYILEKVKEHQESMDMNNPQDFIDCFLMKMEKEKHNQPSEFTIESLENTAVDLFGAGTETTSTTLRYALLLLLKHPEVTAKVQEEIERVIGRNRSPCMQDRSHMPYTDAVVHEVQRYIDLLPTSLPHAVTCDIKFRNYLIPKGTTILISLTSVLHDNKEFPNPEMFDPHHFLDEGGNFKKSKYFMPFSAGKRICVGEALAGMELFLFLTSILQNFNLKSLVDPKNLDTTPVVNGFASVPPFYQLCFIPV
Test: Cytochrome panel assay with activity outcomes
Details: recombinant CYP, pro-luciferin dealkylation, luminescence, p450-cyp2c9; series mostly up to 57.1 µM; activity, negative = inhibition: at the top concentration
Procedure: The P450 gene superfamily is involved in the metabolism and clearance of xenobiotics. This assay used various human CYP P450 isozymes to measure the dealkylation of various pro-luciferin substrates to luciferin. The luciferin is then measured by luminescence after the addition of a luciferase detection reagent. Pro-luciferin substrate concentration in the assay was equal to its KM for its CYP P450 isozyme. Inhibitors and some substrates limit the production of luciferin, and decrease measured luminescence.
NCGC Assay Protocol Summary:
1, Reagent, 2 uL, Isozyme and Pro-Luciferin
2, Library compounds, 23 nl, 40 uM to 0.24 nM dilution series
3, Controls, 23 nl, Isozyme specific inhibitor
4, Reagent, 2 uL, NADPH regeneration solution
5, Incubation time, 60 min, Isozyme specific temperature
6, Reagent, 4ul, Detection reagent
7, Incubation time, 20 min, Isozyme specific temperature
8, Detection, 1 sec, ViewLux luminescent read
The luciferase-based P450-GloTM Screening Systems were obtained from Promega (Madison, WI) for CYP 1A2 (V9770), CYP 2C9 (V9790), CYP2 C19 (V9880), CYP 2D6 (V9890), and CYP 3A4 Luciferin-PPXE (V9910) and were adapted for 1,536-well microplates and an automated protocol. The control compounds furafylline for 1A2 (F124), sulfaphenazole for CYP 2C9 (S0758), ketoconazole for CYP 2C19 (K1003), quinidine for 2D6 (Q3625), and ketoconazole for 3A4 (K1003) were purchased from Sigma Aldrich (St. Louis, MO). Recombinant P450 enzymes were obtained from baculovirus constructs expressed in insect cells (BD/Gentest).
Medium-binding white solid Kalypsys plates used. Mixtures kept on ice. 1A2: 10 nM 1A2, 100 uM Luc-ME, 100 mM KPO4; 2C9: 10 nM 2C9, 100 uM Luc-H, 25 mM KPO4; 2C19: 5 nM 2C19, 10 uM Luc-H EGE, 50 mM KPO4; 2D6: 5 nM 2D6, 30 uM Luc-ME EGE, 100 mM KPO4; 3A4: 10 nM, 25 uM Luc-PPXE. All amounts are reflected in their final concentration, working concentration is 2x.
NADPH regeneration solution: 1.3 mM NADP+, 3.3 mM glucose-6-phosphate, 3.3 mM MgCl2, 0.4 U/mL glucose-6-phosphate dehydrogenase for all isozymes, 200 mM KPO4 for 3A4. Mixture prepared at RT but kept on ice during automated run.
RT incubation in auxilliary plate hotel for 1A2, 2D6, and 3A4; 37C for 2C9 and 2C19.
Keywords: P450, CYP1A2, CYP2C19, CYP2C9, CYP2D6, CYP3A4, Luciferase, MLSMR, MLSCN, NIH Roadmap, qHTS, NCGC
On the % scale 0 is the no-effect control and ±100 the full control effect.

SMILES	activity, negative = inhibition	AC50
O=C(O)[C@@H]1[C@@H](C(=O)Nc2ccccc2)[C@@H]2C=C[C@@H]1O2	12.3% [at 11.4 µM] (inactive)	–
CCCCc1cc2ccccc2c(OCCN(C)C)n1	-4.88% [at 25.6 µM] (inactive)	–
C=C1CC[C@H](O)C/C1=C/C=C1\CCC[C@]2(C)[C@H]1CC[C@H]2[C@@H](C)/C=C\[C@@H](C)C(C)C	–	inactive
CC1CCN(S(=O)(=O)c2ccc3c(c2)C(=NO)c2cc(S(=O)(=O)N4CCC(C)CC4)ccc2-3)CC1	–	3.98 µM (active)
Cc1cc(NC(=O)CSc2n[nH]c(-c3cccs3)n2)no1	–	12.6 µM (active)
Cc1ccccc1C(=O)N/N=C/c1ccncc1	–	12.6 µM (active)
O=S(=O)(c1ccccc1)N1CCC2(CCCN(Cc3nccs3)C2)CC1	13.6% (inactive)	–
CCCCNN	-5.3% [at 11.4 µM] (inactive)	–
CC(C)(C)c1c2c(c(C(C)(C)C)c3c1OCN(Cc1ccccc1)C3)OCN(Cc1ccccc1)C2	-7.82% [at 11.4 µM] (inactive)	–
CCc1ccc(OCCCC(=O)Nc2ccc(N3CCCCC3)cc2)cc1	-21.4% (inactive)	–
Cc1cc2[nH]c(=O)c3ccccc3n2n1	-17.6% (inactive)	–
COc1ccccc1CNc1ncncc1-c1ccc(C(=O)N(C)C)cc1	-24.3% [at 2.29 µM] (inactive)	–
CO[C@@H]1/C=C\CC(=O)N[C@@H](C)C(=O)OC[C@@H](OC)[C@H](C)CCCC(=O)OC[C@H]1C	-25.9% [at 11.4 µM] (inactive)	–
Cn1nc(C(F)(F)F)c(/C=N/OCc2c(Cl)cccc2Cl)c1Cl	–	1.58 µM (active)
O=C(c1ccco1)N(CCC(c1ccccc1)c1ccco1)Cc1ccco1 (stereo not drawn)	–	2.24 µM (active)
O=C1CCCC=C1[C@@H](O)CCOC(c1ccccc1)(c1ccccc1)c1ccccc1	–	0.794 µM (active)
COc1ccccc1CN1CCCC2(CCN(S(C)(=O)=O)CC2)C1	6.51% (inactive)	–
C=CCOC(=O)C1=C(C)NC(SCC(=O)OCC)=C(C#N)C1c1ccc(C)cc1 (stereo not drawn)	–	7.94 µM (active)
CCC(c1nnnn1CC1CCCO1)N(CCN1CCOCC1)Cc1cc2cc(C)ccc2[nH]c1=O (stereo not drawn)	-10% (inactive)	–
O=C(O)C/C(=C\c1ccco1)C(=O)O	4.79% [at 11.4 µM] (inactive)	–

SMILES	activity, negative = inhibition	AC50
CC1(C)N=C(N)N=C(N)N1CCCCc1ccccc1	1.42% [at 11.4 µM] (inactive)	–
Cc1ccc(NC(=O)c2cc(Cl)nc3ccccc23)cc1	6.1% (inactive)	–
CN(C)CCOC(=O)C1(c2ccccc2)CCOCC1	-19.5% (inactive)	–
COc1ccc([C@H](O)c2ccccn2)cc1	-12.5% [at 11.4 µM] (inactive)	–
CC(C)(C)OC(=O)[C@H]([C@@H]1N[C@@H](C(=O)O)C(C)(C)S1)N1C(=O)c2ccccc2C1=O	19% [at 11.4 µM] (inactive)	–
CN1CC[C@@]2(CCCN(C(=O)c3cccc(F)c3)C2)C1	4.92% (inactive)	–
CCOC(=O)Cn1nc(C)n(-c2ccc(C)cc2)c1=O	6.95% (inactive)	–
CCOC(=O)C1=C(CSc2nc3ccccc3s2)NC(=O)NC1c1cccc([N+](=O)[O-])c1 (stereo not drawn)	–	3.98 µM (active)
O=C(O)CC(O)C(=O)O (stereo not drawn)	-7.21% (inactive)	–
CCC(=O)OCN1C(=O)C=CC1=O	22.6% [at 11.4 µM] (inactive)	–
Cl/C(=C\n1cncn1)c1ccc(Cl)cc1Cl	5.68% (inactive)	–
C=CCNCCCCOc1c(Cl)cc(C)cc1Br	28.8% (inactive)	–
CC(C)(C)c1cc(/C=C(\C#N)C(N)=S)cc(C(C)(C)C)c1O	–	0.1 µM (active)
O=C(Nc1c[nH]c(=O)[nH]c1=O)Oc1ccccc1	1.86% [at 11.4 µM] (inactive)	–
COc1ccc(CC(=O)Nc2cccc(/C(C)=N/NC(=O)c3cccc([N+](=O)[O-])c3)c2)cc1	–	1.58 µM (active)
CCNc1ncc2nc(-c3ccc(F)cc3)c(=O)n(C[C@H]3CCCO3)c2n1	18.5% (inactive)	–
CCN(CC)C(=S)SSC(=S)N(CC)CC	–	2.51 µM (active) and 398 nM (active)
S=C(NCc1ccccn1)Nc1cccc(Cl)c1	4.91% (inactive)	–
CCOc1cc2[nH]c(=S)n(CCC(=O)N3CCc4ccccc4C3)c(=O)c2cc1OCC	–	17.8 µM (active)
N#C/C(=C\c1ccc(Oc2ccc(C(F)(F)F)cc2[N+](=O)[O-])cc1)c1nc2ccccc2[nH]1	–	3.98 µM (active)

SMILES	activity, negative = inhibition	AC50
OCC1CCCN(Cc2ccc(-c3ccccc3)cc2)C1 (stereo not drawn)	-14% (inactive)	–
O=C1OCC(c2ccccc2)=C1c1ccc(S(=O)(=O)N2CCOCC2)s1	–	12.6 µM (active)
COCC(=O)N1CCC2(CC1)CN(C(=O)Nc1ccc(OC)cc1)C2	-5.72% (inactive)	–
C[C@@H]1O[C@H]2C3=C(C(=O)[C@H]4O[C@@H]4[C@H]3O)[C@@H]1[C@@H]1[C@@H](C)OC=C3[C@H](O)[C@H]4O[C@@H]4/C(=N\OCc4ccccc4)[C@]312	-27.9% [at 11.4 µM] (inactive)	–
O=C(c1cnccn1)N1CCC[C@@]2(CCN(C(c3ccccc3)c3ccccc3)C2)C1	-14.3% (inactive)	–
COc1cc(CNC(=O)CCCC/C=C\C(C)C)ccc1O	–	2 µM (active)
COc1ccccc1-c1nc(NCc2cnc(C)cn2)c2ccccc2n1	16.4% [at 2.29 µM] (inactive)	–
Cc1ccc(/C(C#N)=C/c2cccc([N+](=O)[O-])c2)cc1	-10.5% [at 11.4 µM] (inactive)	–
COc1ccc(S(=O)(=O)N2CCC(N3CCCCC3)CC2)cc1	-24.7% (inactive)	–
CC(=O)ON(C(C)=O)S(=O)(=O)c1ccc(Cl)cc1	-9.68% (inactive)	–
O=P(Cc1cc[n+]([O-])cc1)(c1ccccc1)c1ccccc1	-6.5% (inactive)	–
O=C(O)[C@@H]1[C@@H](C(=O)O)[C@]23C[C@@]2(C(=O)O)[C@]2(C(=O)O)CCC3=C3CCCC312	14% [at 11.4 µM] (inactive)	–
COc1ccc(N(C)S(=O)(=O)c2ccc3c(c2)CCC(=O)N3)cc1	8.61% (inactive)	–
O=C(CCCCn1c(=S)[nH]c2ccsc2c1=O)NCc1ccco1	–	2.24 µM (active)
CN(C)c1ccc2nc3c(C(=O)O)cc(=O)c(O)c-3oc2c1	-29.4% [at 11.4 µM] (inactive)	–
CC1(C)Cc2c(sc3c2C(=O)N(c2ccccc2)C2=NCCN23)CS1	-14% (inactive)	–
CC1(C)CC2(CC(c3cccs3)c3cc(Cl)c(O)cc3O2)NC(=S)N1 (stereo not drawn)	–	1 µM (active)
CC(C)(C)N(NC(=O)Nc1ccccc1)C(=O)c1ccccc1Cl	–	14.1 µM (active)
